Records with an inconclusive call do not appear. Active and inactive are the calls of the source. Unless noted, the call rests on the fitted dose curve; in most records, active means well fitted curve in the direction sought with a large enough effect; inconclusive means small, poorly fitted or top-dose-only effect, or another doubt; inactive means no such curve, though single readings can be large; an effect the other way counts as inactive or inconclusive.
Legend:
[1] = HPAF-II 24hr Apoptosis Induction qHTS against the NCATS CANVASS Library (AID 1347356)
Method in brief: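 500 HPAF-II cells/well; compounds in 11-pnt qHTS; 24 h, 37 C/5% CO2; Caspase-Glo 3/7 added, 15 min RT dark; luminescence read. Doxorubicin control.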

[2] = HEK293 18hr Apoptosis Induction qHTS against the NCATS CANVASS Library (AID 1347357)
Method in brief: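 Caspase-Glo 3/7 luminescence (15 min, room temperature) measured apoptosis after an 18-hour, 37 degrees C exposure of HEK293 cells (500 cells/well) to compounds in 11 points.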

[3] = HPAF-II 12hr Apoptosis Induction qHTS against the NCATS CANVASS Library (AID 1347358)
Method in brief: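 Caspase-Glo 3/7 luminescence (DEVD substrate) reports caspase activity in HPAF-II cells after 12 h compound treatment at 37 degrees C. Compounds were tested in an 11-point series. Doxorubicin served as control.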

[4] = HEK293 12hr Apoptosis Induction qHTS against the NCATS CANVASS Library (AID 1347361)
Method in brief: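 HEK293 cells (500/well, DMEM + 10% FBS) were exposed to natural products across an 11-point series for 12 hours at 37 degrees C. Caspase-3/7 activity was then measured with DEVD luciferase luminescence after 15 min at room temperature.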

[5] = molecular target: Luciferin 4-monooxygenase (Photinus pyralis) (UniProt P08659); experiment: Firefly luciferase counterscreen qHTS: Assay Interference Panel against the NCATS CANVASS Library (AID 1347363); further: series mostly up to about 57 µM
Method in brief: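 Purified P. pyralis luciferase (0.04 ug/mL, 4x reagent) added to Tris-acetate buffer with 0.013 mM D-luciferin, 0.013 mM ATP and 13.3 mM Mg-acetate; compounds preincubated 15 min, then luminescence read after 5 min, RT.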

[6] = KB-8-5-11 Cancer Cell Toxicity qHTS against the NCATS CANVASS Library (AID 1347364); further: nearly all actives have a fitted effect of over 75% in size; further: potency means the concentration at half of the fitted maximal effect
Method in brief: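 CellTiter-Glo luminescence after 72 h exposure; 500 KB-8-5-11 cells/well, DMEM/10% FBS, 37C, 5% CO2; compounds in 11-pt qHTS. Follow-up confirmation included medium with 1uM tariquidar.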

[7] = KB-3-1 Cancer Cell Toxicity qHTS against the NCATS CANVASS Library (AID 1347366); further: nearly all actives have a fitted effect of over 75% in size; further: potency means the concentration at half of the fitted maximal effect
Method in brief: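 CellTiter-Glo luminescence measured viability after 72 h at 37C. KB-3-1 cells were seeded at 500 per well in DMEM/10% FBS.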

[8] = qHTS for ATAD5 Agonist screened against the NCATS CANVASS Library (AID 1347367);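 further: luciferase reporter driven by ATAD5 which rises upon DNA damage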
Method in brief: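 Genotoxicity via ATAD5-luciferase luminescence after 16 h compound exposure (11-point series) at 37C in HEK293T-ATAD5 cells. CellTiter-Fluor viability read precedes the luminescence read; MMS serves as positive control.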

[9] = J3T Cancer Cell Toxicity qHTS against the NCATS CANVASS Library (AID 1347371); further: potency means the concentration at half of the fitted maximal effect
Method in brief: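 Dog glioma J3T, 500 cells/well; cpd 11-pt qHTS; 72 hr, 37C/5% CO2; CellTiterGlo ATP luminescence readout.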

[10] = molecular target: Nuclear receptor subfamily 1 group I member 3 (Homo sapiens) (UniProt Q14994); experiment: qHTS for Constitutive Androstane Receptor (CAR) Agonist screened against the NCATS CANVASS Library (AID 1347373);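 further: every well also contained 1.5 µM PK11195 alongside the test compound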
Method in brief: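 Luciferase read-out (ONE-Glo, 30 min RT) of CYP2B6-2.2kb promoter activity in double-stable HepG2-hCAR cells after 24hr compound exposure with 1.5uM PK11195 present; viability measured first by CellTiter-Fluor.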

[11] = 10-beta competent E. coli microbial cell viability qHTS against the NCATS CANVASS Library (AID 1347376); further: series mostly up to about 46 µM
Method in brief: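 Luminescence from BacTiter-Glo ATP detection served as the viability read-out; bacteria (0.2 OD) had been incubated overnight at 37C with pin-transferred compounds at 11 concentrations.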

[12] = DH5-alpha competent E. coli microbial cell viability qHTS against the NCATS CANVASS Library (AID 1347377); details: outcome: dose series up to 46.1 µM unless noted
Method in brief: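 Luminescent ATP read-out (BacTiter-Glo, 20 min RT) after overnight 37C culture of DH5-alpha E. coli with compounds; daunomycin control at 0.2 nM–9.2 uM final.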

[13] = qHTS for H2AX Agonists against the NCATS CANVASS Library (AID 1347378); further: potency means the concentration at half of the fitted maximal effect
Method in brief: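 Phospho-H2AX (S139) in CHO-K1 lysates measured by HTRF, reported as 665/615 nm emission ratio after 24 hr antibody incubation at room temperature. Cells were first treated with a compound series for 3 hr at 37C (0.76% DMSO final).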

[14] = Inflammasome Signaling qHTS Counterscreen: IL-1-beta AlphaLISA counterscreen against the NCATS CANVASS Library (AID 1347381);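 further: cell-free check with purified IL-1β in medium and no THP-1 cells; series mostly up to about 57 µM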
Method in brief: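 Here, no cellular stimulation occurs; compounds in an 11-point series meet 4 pg purified IL-1-beta directly. Bead-based AlphaLISA detection follows (1 h acceptor/antibody, then 30 min donor, dark, room temperature), with excitation at 680 nm.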

[15] = Cytotoxicity qHTS for assessment of Hepg2 cells membrane integrity screened against the NCATS CANVASS Library (AID 1347387)
Method in brief: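 LDH release read by fluorescence (560 nm ex/590 nm em) after CytoTox-ONE addition and 10 min RT; signal tracks lysed cells. HepG2, 2000 cells/well, plated overnight; compound 5 hr, 37C, 5% CO2, final 0.59 nM - 46 uM, 11 points.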

[16] = qHTS for activators of dead-cell proteases activity screened against the NCATS CANVASS Library (AID 1347392);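 further: luminescence from protease leaking out of membrane-damaged cells cleaving impermeant substrate; rising signal means more cytotoxicity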
Method in brief: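 HepG2, 2000 cells/well, 18 h attach; cpd 11-pt, 5 h 37C 5% CO2; CytoTox-Glo (AAF-aminoluciferin) 15 min RT; luminescence read.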

[17] = Redox Reaction Profiling qHTS: Assay Interference Panel against the NCATS CANVASS Library (AID 1347401); further: potency means the concentration at half of the fitted maximal effect
Method in brief: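 Fluorescence read-out (525 nm excitation, 598 nm emission) at time zero and after 15 min in the dark tracked resorufin formation. Mix: 5 uM resazurin, 200 uM DTT, HEPES pH 7.3 buffer with NaCl.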

[18] = qHTS for inhibitors of Rabies Virus screened against the NCATS CANVASS Library (AID 1347402; calls by dose curve; further: series mostly up to about 46 µM)
[19] = HEK-293 Cancer Cell Toxicity qHTS against the NCATS CANVASS Library (AID 1347355); further: nearly all actives have a fitted effect of over 65% in size; further: potency means the concentration at half of the fitted maximal effect
Method in brief: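 1000 cells/well, 4 h pre-incubation 37 °C/5% CO2; 11-pnt titration; 72 h; CellTiter-Glo 15 min RT, luminescence.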

Measured: Potency

Luciferin 4-monooxygenase (Photinus pyralis), sequence (P08659 whole entry, looked up): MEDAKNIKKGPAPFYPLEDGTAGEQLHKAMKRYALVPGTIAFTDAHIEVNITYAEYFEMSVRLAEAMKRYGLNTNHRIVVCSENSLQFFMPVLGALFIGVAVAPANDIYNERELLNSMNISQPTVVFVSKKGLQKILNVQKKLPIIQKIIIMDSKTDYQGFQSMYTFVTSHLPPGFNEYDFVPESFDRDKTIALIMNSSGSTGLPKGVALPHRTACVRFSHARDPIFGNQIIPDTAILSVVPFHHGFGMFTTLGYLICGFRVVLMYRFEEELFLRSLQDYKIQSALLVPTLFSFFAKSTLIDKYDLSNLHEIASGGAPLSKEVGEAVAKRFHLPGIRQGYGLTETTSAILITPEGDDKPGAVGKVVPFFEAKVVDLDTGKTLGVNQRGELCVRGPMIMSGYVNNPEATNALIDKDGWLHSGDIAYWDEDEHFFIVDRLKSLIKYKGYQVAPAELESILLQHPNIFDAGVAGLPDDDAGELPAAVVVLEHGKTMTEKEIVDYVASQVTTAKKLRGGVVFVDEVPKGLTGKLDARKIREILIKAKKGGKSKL
Nuclear receptor subfamily 1 group I member 3 (Homo sapiens), sequence (Q14994 whole entry, looked up): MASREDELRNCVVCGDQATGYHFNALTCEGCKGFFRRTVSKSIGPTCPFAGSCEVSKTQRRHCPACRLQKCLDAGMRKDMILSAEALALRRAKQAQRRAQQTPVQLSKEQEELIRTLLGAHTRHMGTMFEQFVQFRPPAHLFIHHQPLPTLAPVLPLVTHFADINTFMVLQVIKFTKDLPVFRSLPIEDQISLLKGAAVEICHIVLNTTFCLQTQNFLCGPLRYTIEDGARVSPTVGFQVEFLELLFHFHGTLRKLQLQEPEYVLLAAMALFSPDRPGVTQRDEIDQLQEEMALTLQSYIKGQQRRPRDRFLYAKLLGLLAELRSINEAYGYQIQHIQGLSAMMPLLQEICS

C=CC(C)(C)[C@@]12C[C@H]3C(=O)N/C(=C/c4cnc[nH]4)C(=O)N3[C@@H]1Nc1ccccc12
not listed: [19]
inactive: all other assays above

C=CC(C)(C)[C@@]12C[C@H]3C(=O)N/C(=C\c4cnc[nH]4)C(=O)N3[C@@H]1Nc1ccccc12
inactive: all assays above

COC1C(O)C(C)OC(OC2C(Oc3cccc4c(O)c5c(=O)oc6ccc(C)c7c(=O)oc(c34)c5c67)OC(C)C(O)C2O)C1O (stereo unspecified)
active: [19] 14.8 µM | [9] 23.5 µM | [13] 27.3 µM | [17] 2.15 µM
not listed: [6] | [7]
inactive: all other assays above

CO[C@@]12c3c(C)cc(O)c4c(=O)occ(c34)C(=O)[C@@H]1[C@]13COC(=O)c4c(O)cc(C)c(c41)C(=O)[C@H]2[C@@H]3OC(C)=O
inactive: all assays above

CCC(=O)N[C@@H](C[C@H](C)C(Cl)(Cl)Cl)C(=O)N1C(=O)C=C(OC)[C@@H]1C[C@H](C)C(Cl)Cl
not listed: [6] | [12] | [18]
inactive: all other assays above

CC[C@@H]1CN2CCc3c([nH]c4cccc(OC)c34)[C@@H]2C[C@@H]1/C(=C\OC)C(=O)OC
active: [19] 18.7 µM
not listed: [6] | [7] | [9] | [17]
inactive: all other assays above

CC[C@]12C=CCN3CC[C@]4(C(=C(C(=O)OC)C1)Nc1ccccc14)[C@@H]32
not listed: [19]
inactive: all other assays above

CO[C@H]1C[C@H](O[C@H]2[C@@H](O)C[C@H](O[C@H]3CC[C@]4(C=O)[C@H]5CC[C@]6(C)C(C7=CC(=O)OC7)CC[C@]6(O)[C@@H]5CC[C@]4(O)C3)O[C@@H]2C)O[C@H](C)[C@H]1O[C@H]1C[C@@H](OC)[C@@H](O[C@@H]2O[C@H](CO)[C@@H](O)[C@H](O)[C@H]2O)[C@@H](C)O1 (stereo partly specified)
active: [19] 0.118 µM | [6] 0.166 µM | [7] 0.187 µM | [9] 0.332 µM
not listed: [18]
inactive: all other assays above

C/C=C1/CN2C3CC1C1=CCC(=O)N4c5ccccc5[C@@]3(C[C@@H]2C2=C[C@H]3C5CC6N(CC[C@@]67c6ccccc6N(C2=O)[C@@H]37)C/C5=C/C)[C@H]14 (stereo partly specified)
active: [19] 7.43 µM | [6] 16.6 µM | [9] 23.5 µM
not listed: [2] | [4] | [7] | [12] | [13] | [18]
inactive: all other assays above

COC1=C(C2=C(OC)C(=O)c3cc4c(c(O)c3C2=O)C(=O)O[C@H](C)C4)C(=O)c2c(cc3c(c2O)C(=O)O[C@H](C)C3)C1=O
active: [17] 1.14 µM
inactive: [19] | [1] | [2] | [3] | [4] | [6] | [7] | [8] | [9] | [10] | [11] | [12] inactive [at 15.4 µM] | [13] | [14] | [15] | [16] | [18]
